Reference: ChEMBL document CHEMBL3988442, “University of Dundee, Small-Polar-MMV Screening Library” (2021)
Screen size: about 48,000 compounds; about 13,000 (27%) showed an effect of 50% or more. The list shows a part of the results.

System: Wolbachia pipientis
Experiment: Anti-Wolbachia Cell-Based Screen
Format: functional
Design: scale not given: in the data most compounds retested in dose-response had high values
Details: 5 µM

Structure (SMILES) | Percent Effect [%]
CC(C)N(C)Cc1nnc2n1CCN(CC1CC1)CC2.O=C(O)C(F)(F)F.O=C(O)C(F)(F)F | 9.045
Cc1cc(C(=O)N2CCCC2)ccc1NCC(=O)N1CCOCC1 | 96.96
CC(C)CNC(=O)N1CCC2(CC1)OC(C(N)=O)Cn1ccnc12.O=C(O)C(F)(F)F (centres undefined) | 99.99
O=C(NC[C@@H]1CCCO1)c1cc(Br)cnc1N1CCCCC1 | 112.6
CN1CC[C@H](N(Cc2ccccc2)Cc2ccccc2)C[C@H](O)C1 | 97.14
c1cncc(-n2cnnc2CC2CCNCC2)c1 | -4.344
Cc1ncc(CN2CCc3c(nc(-c4ccccn4)[nH]c3=O)C2)n1C | 100.8
Cc1ccsc1C(=O)N1C[C@@H](C(=O)O)[C@H](C(C)C)C1 | 117.1
CCOc1ccccc1-c1noc(CN(C)Cc2cnn(C)c2)n1 | -16.57
CCc1cnc(C)nc1NCCN1CCOCC1 | -2.451
CC1(CCNC(=O)NCc2ccsc2)OCCO1 | -10.92
Cc1c(CNC(=O)C2CCCCCN2C)oc2ccccc12 (centres undefined) | 0.5854
Cc1ccccc1N1CCN(C(=O)Cn2ccnc2)CC1=O | -5.789
CN1C[C@@H](N)C[C@H]1C(=O)N1CCC(Cc2ccc(F)cc2)CC1 | 81.94
CNc1ncc(CN(C)C(=O)c2ccc(C3CCCO3)s2)cn1 (centres undefined) | -2.521
CC(=O)NCCNC(=O)NCc1ccc(Br)cc1Cl | -4.256
O=C(O)C(F)(F)F.O=C(O)C(F)(F)F.c1cncc(CN2Cc3nccn3CC(Cn3cccn3)C2)c1 (centres undefined) | 90.07
CC1CCN(CC(O)Cn2cnc3ccsc3c2=O)CC1 (centres undefined) | -6.513
N#Cc1ccc(SCCOCCO)c(Cl)c1 | -25.21
Cc1nc(CN2CCCC2c2nc(C(C)C)no2)cs1 (centres undefined) | -7.461
Cc1nc(C)n(CC2CCCN2Cc2cn3c(C)cccc3n2)n1 (centres undefined) | -8.673
CC(O)(CNC(=O)NCc1cccc(-n2cncn2)c1)c1ccco1 (centres undefined) | 22.01
O=C1Nc2ccccc2CN(CC2CCCC2)C12CCNC2 (centres undefined) | 101.1
CNS(=O)(=O)c1cccc(C(C)NCc2ccc(F)cc2F)c1 (centres undefined) | 0.5272
COC(=O)N1CCC(CNS(=O)(=O)c2cnn(C)c2)CC1 | -8.062

Structure (SMILES) | Percent Effect [%]
CNc1ncc(C(=O)N2CCC3(CC2)Nc2ccccc2NC3=O)cn1 | -19.06
CN(C)c1ccc(CNC2(c3ccc(F)cc3)CCOCC2)cc1F | -20.17
Cc1cc(N(C)Cc2noc(C)n2)n2nc(C)c(C)c2n1 | 14.08
CNc1nc(C)c(C(=O)NCC(C)(C)N2CCCCC2)s1 | 51.74
CCN(Cc1ccc2cccc(O)c2n1)CC1CCCO1 (centres undefined) | 12.41
Cc1ncnc2c1CCN(C(=O)c1ccnnc1)CC2 | -1.373
Cc1nc(C(=O)N2CCCC(c3nc(C(C)C)cs3)C2)c[nH]1 (centres undefined) | 27.35
CCCS(=O)(=O)N1C[C@@H]2CN(Cc3ccoc3)CCO[C@@H]2C1.O=C(O)C(F)(F)F | 45.1
CCc1cc(NCCc2cnccn2)n2nc(C)c(C)c2n1 | -4.525
CC(=O)Nc1c(C)noc1/C=C\c1ccc(S(=O)(=O)N2CCCC2)cc1 | 101.8
COc1cccc(CN(C)C(C)c2ccon2)c1OCCn1ccnc1 (centres undefined) | 6.714
NC(=O)c1ccccc1Oc1cccc(C2CCCNC2)n1 (centres undefined) | 178.3
CN(C)c1nc2c(c(N3CCCC3)n1)CCN(C(=O)c1ccc[nH]1)CC2 | 91.66
CC(NC(=O)N(C)Cc1ccncc1)c1cn(-c2ccccc2)nn1 (centres undefined) | -5.138
CC(=O)N1CCC(c2cnc(NC3CCOCC3)cn2)CC1 | 89.11
Cc1occc1CN(C)Cc1nc2c(cnn2C)c(=O)[nH]1 | 0.5275
Cc1nnc(NC(=O)CN2CCc3nn(C)c(=O)cc3C2)s1 | 86.83
CC(C)(C)C(=O)N1CCC2(CNS(=O)(=O)c3cnccc3O2)C1 (centres undefined) | 153.5
CC(C)Cc1ccc(C(=O)Cn2cnnc2[S+](C)[O-])cc1 (centres undefined) | 22.36
Cc1cccc(N(C)Cc2nc3c(cnn3C)c(=O)[nH]2)c1C | -8.766
CCc1nnc(CN2CCC(N3CCN(CC)C3=O)CC2)o1 | 119.1
CCCS(=O)(=O)N1CCN(Cc2ccco2)CC1.O=C(O)C(=O)O | 120.3
Cc1cnn(CCCNC2Cc3ccccc3C2)c1 | 8.956
COC(C)(C)C(=O)N[C@H]1CN(c2ncccc2C(N)=O)C[C@@H]1C(C)C | 2.672
Cc1nc(NC(=O)N2CCCC(C(F)(F)F)C2)nn1C (centres undefined) | -33.51

Structure (SMILES) | Percent Effect [%]
Cn1c(C(F)(F)F)nn(CCNC(=O)Nc2ccccc2Cl)c1=O | -9.892
CC(C)c1csc(C2CCCN(C(=O)c3ccc(=O)n(C)c3)C2)n1 (centres undefined) | 2.326
Cn1c(=O)c2c(n3ncnc13)NC(=O)CC2c1cccc(F)c1 (centres undefined) | 120.7
CC1CN(Cc2ccccc2)CCCN1CCS(C)(=O)=O (centres undefined) | -9.711
Cc1c[nH]c(CN(C)C(=O)c2ccc(CSc3nnc[nH]3)o2)n1 | -3.87
O=C(Cn1cccnc1=O)NC(Cc1cccs1)c1ccccn1 (centres undefined) | -8.701
Cc1noc(CNc2c(N3CCCC3)cccc2N2CCCC2)n1 | 12
Cc1ccsc1-c1nc(CN(C)Cc2noc(C(C)C)n2)c(C)o1 | 10.67
O=C(O)c1ccc(CC2CCN(Cc3ccc(-c4cc[nH]n4)o3)C2)cc1 (centres undefined) | 103.3
CCCNC(=O)c1cc(Br)c2c(c1)OCCO2 | -33.44
Cc1cnn(CC2CN(CC(=O)NCCc3cccs3)CCO2)c1 (centres undefined) | -8.737
CN(C)c1ncc2c(n1)C1(CCN(Cc3ccccc3F)C1)COC2.O=C(O)C(F)(F)F (centres undefined) | -3.722
CC(Cn1cccn1)NC(=O)Nc1ccc(N2CCCCC2)nc1 (centres undefined) | -23.5
COC(=O)c1ccc(N2CCN(C(=O)c3ccncc3)C(C)C2)cc1 (centres undefined) | -9.258
Cc1ccc(NC(=O)CS(=O)(=O)NC2CCC(C)CC2)nc1 (centres undefined) | 0.19
CC(C)COC(C)C(=O)N1CCC(C)CC1 (centres undefined) | -15.15
CS(=O)(=O)N1CC[C@]2(C[C@@H](Oc3ccccn3)CO2)C1.O=C(O)C(F)(F)F | -15.23
CCN(c1ccc(C(=O)N2CCCC(C)C2)cc1)S(=O)(=O)CC (centres undefined) | -3.775
NC(=O)CN1CCC(OCc2ccc(Cl)c(Cl)c2)CC1 | 99.68
CCc1ccc(C2CC(=O)Nc3c2c(=O)n(C)c2ncnn32)cc1 (centres undefined) | 109.5
COCCC1(CO)CCCN(C(=O)c2ccc(C(C)C)[nH]c2=O)C1 (centres undefined) | 9.971
Cc1ccsc1CN(C)c1nc2c(cnn2C(C)(C)C)c(=O)[nH]1 | -15.84
O=C1CC(c2cccc(O)c2)c2sc(C(=O)O)c(-c3ccccc3)c2N1 (centres undefined) | 10.05
COc1ccc(NC(=O)N(C)Cc2ccco2)cn1 | 3.036
COc1ccc([C@@H]2CN(C(=O)CCn3cccn3)C[C@H]2NC(C)=O)cc1 | 10.72

Structure (SMILES) | Percent Effect [%]
C1CCC(CNC2CCSCC2)(N2CCOCC2)CC1 | -18.78
CCOc1cccc(CCNC(=O)NC2CCc3[nH]ncc3C2)n1 (centres undefined) | 4.598
COC(=O)C(CNC(=O)Nc1cn[nH]c1)Cc1cccc(C)c1 (centres undefined) | -11.43
O=S1(=O)NC(c2ccnc(N3CCCCC3)n2)=Nc2ccccc21 | 89.99
Cc1ccc(OCC(O)CN2CCC(Cn3cc(C)cn3)CC2)cc1 (centres undefined) | 122.4
Cc1cn2c(n1)CCC(NC(=O)c1ccc(CS(C)(=O)=O)o1)C2 (centres undefined) | -5.623
CN1CCC(N(Cc2ccccc2)C(=O)c2nccn3ccnc23)CC1 | 3.341
CCN(CC(C)O)C(=O)Nc1cnn(CCOC)c1 (centres undefined) | -12.18
CC(C)Cc1ncc2c(n1)CN(c1nccc(N(C)C)n1)C2 | -11.83
CC(=O)NCC(=O)N(CCN1CCOCC1)Cc1ccco1 | -7.485
NC(=O)C1CCCN(C(=O)c2ccc(-n3ccnc3)cc2)C1 (centres undefined) | 0.2074
Nc1nc(CCC(=O)N2C[C@H](c3ccccc3)[C@@H](N)C2)cs1 | -7.394
CCn1c(C2CCCN(C(=O)C(C)(C)OC)C2)nn(CCN(C)C)c1=O (centres undefined) | -8.02
COCc1cc(N(C)Cc2cc(C(C)(C)C)n[nH]2)ncn1 | -4.66
Cc1cccnc1NC(=O)NCc1ccc(N2CCNC(=O)C2)cc1 | -1.064
O=C(NCCn1nc2ccccn2c1=O)c1cccc2[nH]ncc12 | -8.467
Cc1cc(C)c2nc(CN3CCOC(CCO)C3)cc(O)c2c1 (centres undefined) | -3.808
CC(C)Cc1nc(CN2CCC(N3CCN(C)C3=O)CC2)no1 | -0.1019
Cc1n[nH]c(C)c1C1COCCN1C(=O)Cc1cccc(F)c1 (centres undefined) | -5.544
N#Cc1cccc(CN2C[C@H](OCC3CCOCC3)[C@H]3COC[C@H]32)c1.O=C(O)C(F)(F)F | -3.694
Cn1ncc2ccc(C3CCCN(Cc4cccs4)C3)nc21 (centres undefined) | 161.9
Cc1nc(C(NC(=O)C2CCCC2)c2ccccc2F)no1 (centres undefined) | -17.79
O=C(c1ccc(Cl)cc1)N1CCn2c(nn(-c3cccc(Cl)c3)c2=O)C1 | 114.6
Cc1nc2c(c(=O)n1C)CN(C(=O)C1CCCN(CC(N)=O)C1)C2 (centres undefined) | -6.994
